Hits are enriched below; roughly 6.8% of the tested compounds scored in any of these assays.
NS3h inh CB – blocks HCV NS3 helicase binding to DNA; NS3h Cy5-dT15 DNA binding, fluorescence polarization; inhibition, % at 100 µM; 16,000 compounds, 1.6% hits; AID 687043;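 active means inhibition above the average over every tested compound plus 3 SD, cut at about 40% in these data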
Cy5 interf NS3h – enhances or quenches Cy5 fluorescence in NS3h assay; Cy5-dT15 DNA with NS3h, fluorescence interference; actives lie on both sides; signal over control mean, under 1 quenches; fluorescence interference ratio at 100 µM; 16,000 compounds, 6% hits; AID 720488;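 active means compound fluorescence over control fluorescence at most 0.8, a quencher, or at least a set upper limit, an enhancer; inactive means ratio between 0.8 and the set upper limit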
Of the large screens only hits and unclear results are named; the others gave an inactive call.

O=C(CSc1nnc(-c2ccco2)n1-c1ccccc1)c1cccc([N+](=O)[O-])c1	none
Cc1c(C=C(C#N)C#N)c(C)c([N+](=O)[O-])c(C)c1[N+](=O)[O-]	none
O=C1NC(=O)N(c2ccccc2)C(=O)/C1=C\c1ccccc1OCc1ccccc1F	none
O=C(Nc1cccc(Cl)c1)c1cc2nc(-c3ccc4c(c3)OCO4)cc(C(F)(F)F)n2n1	Cy5 interf NS3h 0.67
O=C(c1cc(N2CCOCC2)c(F)cc1[N+](=O)[O-])N1CCOCC1	Cy5 interf NS3h 0.68
O=C1NC(=S)S/C1=C/c1ccc(OCc2ccc(Cl)cc2)cc1	none
O=C(Nc1ccccc1C(=O)Nc1ccccn1)c1ccco1	NS3h inh CB 42
Cc1[nH]c(=S)c(C#N)c(-c2cccs2)c1C(=O)Nc1ccccc1	none
COc1cc(C2C(=C(O)c3ccccc3)C(=O)C(=O)N2c2cccc(C(F)(F)F)c2)ccc1O (stereo unspecified)	none
Cc1ccc2oc(-c3ccc(NC(=O)Cc4ccccc4)cc3O)nc2c1	none
O=C(NC1Sc2ccccc2N=C1c1ccccc1)c1ccco1 (stereo unspecified)	none
Cc1cc([N+](=O)[O-])c(-c2ccc(C=C3C(=O)c4ccccc4C3=O)o2)cc1Cl	none
Cc1c(Cl)cccc1NC1CS(=O)(=O)CC1O (stereo unspecified)	none
CCN1C(=O)/C(=C\c2cc(OC)ccc2OC)SC1=S	Cy5 interf NS3h 0.76
COc1ccc(OC)c(/C=C2/SC(=S)N(CNc3cccc(Cl)c3)C2=O)c1	Cy5 interf NS3h 0.6
COc1ccc(Br)cc1/C=C1/SC(=S)N(Cc2ccccc2)C1=O	Cy5 interf NS3h 0.69
COCCCNC(=O)c1ccc(CN(c2ccccc2)S(C)(=O)=O)cc1	Cy5 interf NS3h 0.79
O=C(Nc1cccc(NC(=S)NC(=O)c2ccco2)c1)c1cccc(Cl)c1	none
O=c1oc2c(-c3ccc(Cl)cc3)cc(O)cc2s1	none
Cc1ccc(CNC(=O)C(=O)NCc2cccnc2)cc1	none
COC(=O)c1cc(NC(=O)COc2cc(C)c(Cl)c(C)c2)cc(C(=O)OC)c1	none
C=CCc1ccccc1OCCOc1ccc(Cl)cc1/C=C1/SC(=S)N(C)C1=O	none
COc1cccc(/C=N\N2C(=O)c3cccc4cccc(c34)C2=O)c1OC	none
COc1c(Cl)ccc(Cl)c1C(=O)Nc1c(C)cccc1C(C)C	none
O=C(c1cc(F)c(F)cc1Cl)N1CCN(c2ccc([N+](=O)[O-])c3ncccc23)CC1	none
COc1cc(/C=C2/SC(=S)NC2=O)ccc1OC(=O)c1cccc(Br)c1	Cy5 interf NS3h 0.76
Cc1ccc(Nc2nc(Nc3cccc([N+](=O)[O-])c3)nc(SC(=S)N3CCOCC3)n2)cc1	Cy5 interf NS3h 0.45
COc1ccc(OC)c(N(CC(=O)NCCc2ccc(OC)c(OC)c2)S(=O)(=O)c2ccc(OC)c(OC)c2)c1	none
CCOc1ccc(C(=O)Nc2ccc(NC(=O)CC)cc2)cc1Cl	Cy5 interf NS3h 0.73
COc1ccc(/C=C2\C(=O)ON=C2C)cc1	none
COc1ccc(N2C(=O)c3ccccc3NC2c2cccc(F)c2)cc1 (stereo unspecified)	none
COc1ccc(CN2CCN(C(=O)c3ccc(F)cc3)CC2)c(OC)c1OC	none
COc1ccc(/C=C2N=C(/C=C/c3ccccc3)OC/2=O)cc1	Cy5 interf NS3h 0.72
CCOc1ccc2ccc(OCC)c(/C=C3/SC(=S)NC3=O)c2c1	none
O=C1NC(=S)NC(=O)C1=Cc1ccc(O)c(Cl)c1	NS3h inh CB 45
O=C(NC(=S)Nc1cccc(NC(=O)c2ccco2)c1)c1ccco1	NS3h inh CB 42
CC(NC(=O)CN(c1ccccc1)S(=O)(=O)c1ccccc1[N+](=O)[O-])c1ccccc1 (stereo unspecified)	Cy5 interf NS3h 0.68
COc1ccc(CN2CCN(CC3CC4C=CC3C4)CC2)cc1Br (stereo unspecified)	Cy5 interf NS3h 0.75
Cc1ccc(OCC(=O)Nc2ccc(C)cc2[N+](=O)[O-])cc1	none
CC(C)N(Cc1ccccc1)C(=O)CCCOc1ccc(Cl)cc1Cl	none
CCN(CC)c1ccc(/C=C2\C(=O)NC(=O)N(c3cccc(C)c3)C2=O)c(OC)c1	Cy5 interf NS3h 1.3
COc1cc([N+](=O)[O-])ccc1-c1ccc(/C=C2\C(=O)NC(=S)N(c3ccc(C)cc3)C2=O)o1	none
Nc1nonc1-n1nnc(CN2CCCCCC2)c1CN1CCCCCC1	Cy5 interf NS3h 1.2
COCCNC(=O)c1cc2nc(-c3ccccc3)cc(-c3ccccc3)n2n1	none
COc1ccc(N=C(NOC(C)=O)c2ccc(Cl)cc2)c(OC)c1	Cy5 interf NS3h 0.73
COc1ccc(NC(=O)/C(C#N)=C/c2ccc(-c3ccc([N+](=O)[O-])cc3Cl)o2)cc1	none
CC(C)CNC(=O)CN(c1ccccc1)S(=O)(=O)c1ccccc1[N+](=O)[O-]	Cy5 interf NS3h 0.69
N/C(=N/OC(=O)c1ccccc1Br)c1cccnc1	none
NS(=O)(=O)c1ccc(N=Cc2ccc[nH]2)cc1	none
Cc1ccccc1N1C(=O)CC(SC2=NCCS2)C1=O (stereo unspecified)	none
O=C(c1ccc(Cl)c(Cl)c1)N1CCN(c2ccc([N+](=O)[O-])c(N3CCOCC3)c2)CC1	Cy5 interf NS3h 0.65
Cc1cc(I)ccc1S(=O)(=O)N1CCN(c2ccccc2)CC1	none
COCCCNC(=O)c1ccc(N(C)S(=O)(=O)c2ccccc2)cc1	none
C/C(=N/N=C\c1ccccc1)C1C(=O)c2ccccc2C1=O	Cy5 interf NS3h 0.68
CCCCP(=O)(CCCC)COc1ccc(Br)cc1	none
C=CCn1c2ccccc2n2nc(C)c(C(=O)/C=C/c3ccccc3[N+](=O)[O-])c12	none
COc1ccc(/C=C2/N=C(c3ccc(Br)cc3)OC2=O)cc1	Cy5 interf NS3h 1.2
Cc1ccc(OCCOc2ccc(Br)cc2/C=C2/SC(=S)N(C)C2=O)cc1	none
CCOc1ccc(S(=O)(=O)N(CC(=O)Nc2ccc(Cl)cc2)c2ccc(C)cc2)cc1	none
O=C(c1cc(N2CCCCC2)c(F)cc1[N+](=O)[O-])N1CCCCC1	none
Cc1nc2ccccc2n1CCC(C)C	none
COc1cc(/C=C2/SC(=S)NC2=O)ccc1OCc1ccc(I)cc1	none
COc1ccc(C(=O)Nc2ccc(Cl)cc2C)cc1OC	Cy5 interf NS3h 0.78
C=CCOc1c(I)cc(/C=C2/C(=O)NC(=O)N(c3ccc(OC)cc3)C2=O)cc1OC	none
COc1ccc(C(=O)CSc2nc3ccc([N+](=O)[O-])cc3[nH]2)cc1	Cy5 interf NS3h 0.66
CCN1C(=O)/C(=C\c2ccccc2OCCOc2cccc(OC)c2)SC1=S	none
CCOC(=O)c1c(-c2ccccc2)oc2ccc(OC(=O)c3ccc([N+](=O)[O-])cc3)cc12	none
COc1ccc(OC)c(NC(=O)COc2ccc(Br)cc2C)c1	none
CCOC(=O)c1ccc(NC(=O)c2c(Cl)cccc2Cl)cc1	none
CN(C)c1ccc(NC(=O)c2ccc(Cl)cc2)cc1	none
COC(=O)c1cc(Nc2nc3ccccc3nc2NS(=O)(=O)c2ccccc2)ccc1Cl	Cy5 interf NS3h 0.69
COc1ccc(NC(=O)CN(c2ccc(OC)cc2)S(C)(=O)=O)cc1	none
CS(=O)(=O)N(CC(O)Cn1c2ccc(Cl)cc2c2cc(Cl)ccc21)c1ccccc1 (stereo unspecified)	none
O=[N+]([O-])c1ccc(N2CCN(S(=O)(=O)c3ccc(Cl)cc3)CC2)cc1N1CCOCC1	none
O=C(CN(c1cccc([N+](=O)[O-])c1)S(=O)(=O)c1ccccc1)NCC1CCCO1 (stereo unspecified)	none
O=C(c1cc(F)c(F)cc1Cl)N1CCN(c2ccc([N+](=O)[O-])c(N3CCCC3)c2)CC1	Cy5 interf NS3h 0.67
CC(=O)Nc1ccc2c(c1)S(=O)(=O)c1cc(NC(C)=O)ccc1-2	none

Screens deposited in PubChem BioAssay by Milwaukee Institute for Drug Discovery.
